From PubChem
CF NFkB inh: inhibitors of PAF-induced NF-kB signaling, primary screen, cell-based, GFP fluorescence, uHTS; KKLEB NF-kB-GFP reporter, GFP fluorescence overnight; 360,000 compounds, 0.86% hits; AID 588850, 2011; inhibition, % at 5 µM;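 active = at least 50% inhibition at 5 µM, scaled per plate between neutral and stimulator controls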;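 also: PAF is a Pseudomonas aeruginosa culture filtrate used as stimulus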
HIF-2a block: HIF-2a reporter inhibitors, primary screen, luminescence, 786-0 RCC cells; AID 624352, 2012; 360,000 compounds, 0.72% hits; 786-0 RCC cells HIF-2a reporter, luciferase luminescence, overnight; inhibition, % at 18.8 µM;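 active = inhibition of the luminescence signal of 40% or more relative to plate controls, in a single-dose primary screen at 18.75 µM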
PAX8 reporter: inhibitors of PAX8-driven TPO luciferase reporter, primary screen, RMG-I cells, single concentration; SteadyGlo, 24 h; inhibition, % at 12.6 µM; 360,000 compounds, 1.2% hits; AID 652154, 2013;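 active = mean replicate inhibition at least 60% with every replicate also reaching 60%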;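 also: luciferase light reporting Pax8 driven TPO promoter activity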
KKLEB tox: cytotoxicity in KKLEB CF airway cells, primary screen, cytotoxicity control for CF NF-kB inhibitor project, cell-based, uHTS, fluorescence assay plates; KKLEB CF airway cells viability, ATPlite luminescence, overnight; stronger effect = lower value; cells stimulated with P. aeruginosa culture filtrate; activity change (cytotoxicity), % at 5 µM; 360,000 compounds, 0.36% hits;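 active = corrected activity change at or below -50% at 5 µM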
EWS-Fli inh: EWS/Fli-driven NR0B1 reporter inhibitors, primary screen, A673 cells, NR0B1 luciferase, luminescence, MLPCN library | viability-normalised | inhibition, % at 12.6 µM | 350,000 compounds, 0.67% hits;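 active = mean inhibition of at least 50% after viability correction, with every replicate also passing that limit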;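 also: firefly luciferase signal divided by Alamar Blue viability fluorescence both relative to DMSO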
Hits are given with their value; - = inactive; ? = inconclusive; . = not tested or not shown. Hits are enriched below; roughly 2.1% of the tested compounds scored in any of these assays.

SMILES | CF NFkB inh | HIF-2a block | PAX8 reporter | KKLEB tox | EWS-Fli inh
Cc1cccc(NC(=O)CCN2CCN(C)CC2)c1 | - | - | - | - | -
O=C(C[C@@H]1C[C@@H]2c3cc(NS(=O)(=O)c4ccc(F)cc4)ccc3O[C@@H]2[C@@H](CO)O1)NCc1ccccc1 | . | . | - | . | -
CCN1[C@@H]2c3ccc(-c4ccc(F)cc4)c(=O)n3C[C@@H]2[C@@H](CO)[C@@H]1C(=O)NCCc1cn(C)cn1 | . | . | . | . | -
C[C@@H]1CN([C@@H](C)CO)C(=O)c2cc(NC(=O)CCCN(C)C)ccc2O[C@H]1CN(C)Cc1ccncc1 | . | . | - | . | -
COc1ccc(S(=O)(=O)N(C)C[C@@H]2Oc3c(NC(=O)Nc4ccc(C(F)(F)F)cc4)cccc3C(=O)N([C@@H](C)CO)C[C@H]2C)cc1 | . | . | - | . | -
C[C@@H](NC(=O)[C@H]1[C@H](CO)[C@H]2Cn3c(cccc3=O)[C@H]2N1CC1CCCC1)c1ccccc1 | . | . | . | . | -
CCOC(=O)c1sc2ccccc2c1OC(=O)c1ccccc1OC | - | - | 60 | - | -
COc1ccc(-c2csc(NC(=O)c3ccccc3NS(=O)(=O)c3ccc(F)c(F)c3)n2)cc1 | 55 | - | 97 | -51 | -
COc1ccc(OC)c(C2CC(c3ccccc3)=NN2C(=S)Nc2ccccc2)c1 (stereo unspecified) | - | - | - | - | 52.3
CCCC#Cc1ccc2c(c1)O[C@H](CN(C)C(=O)C1CCC1)[C@H](C)CN([C@@H](C)CO)S2(=O)=O | . | . | . | . | -
CCc1ccc(CNC(=O)C2CCCN(c3nnc(C)c4c(C)n(-c5ccccc5)nc34)C2)cc1 (stereo unspecified) | - | - | 89.5 | - | -
C[C@@H]1CN([C@H](C)CO)C(=O)c2cc(NC(=O)Nc3ccc(F)cc3)ccc2O[C@@H](C)CCCCO[C@@H]1CN(C)Cc1ccc2c(c1)OCO2 | . | . | 92 | . | -
C[C@H](CO)N1C[C@H](C)[C@@H](CN(C)C(=O)Nc2cccc3ccccc23)Oc2ccc(NC(=O)Nc3ccc4c(c3)OCO4)cc2CC1=O | . | . | 73.5 | . | -
C[C@H](CO)N1C[C@H](C)[C@@H](CN(C)C)Oc2ccc(NC(=O)Nc3ccc(F)cc3)cc2C1=O | . | . | - | . | -
COc1ccccc1C#Cc1ccc([C@H]2[C@H](C#N)N(C(=O)C3CCC3)[C@H]2CO)cc1 | . | . | 106.3 | . | -
COc1ccc(C=C2CS(=O)(=O)CC(=Cc3ccc(OC)cc3)C2=O)cc1 | 92 | 86 | 77 | - | 60
COc1ccccc1-c1ccc2c(c1)[C@@H]1[C@@H](CCN1C(=O)C1CCCCC1)[C@@H](CO)N2 | . | . | 105 | . | -
NC1=C(Cl)C(=O)c2ccccc2C1=O | 59.6 | - | - | - | -
COC1=CC(=O)c2c(ccc3ncnc(N)c23)C1=O | 82 | 91 | 104 | -90 | -
Cc1ccc(F)cc1S(=O)(=O)N[C@@H]1CCN(Cc2ccc3[nH]ccc3c2)C1 | . | . | - | . | -
CCOc1ccc(-n2c(-c3ccccc3)c[n+]3c2CCCCC3)cc1 | - | - | 86 | - | -
Cc1ccc(S(=O)(=O)N(C)C[C@@H]2Oc3cc(C4=CCCC4)ccc3S(=O)(=O)N([C@@H](C)CO)C[C@H]2C)cc1 | . | . | 71.2 | . | -
CCS(=O)(=O)N1[C@H](CO)[C@@H](c2ccc(C#Cc3ccccc3F)cc2)[C@@H]1C#N | . | . | - | . | ?
CN(C)c1cc[n+](CC(=O)Nc2ccc(Cl)c([N+](=O)[O-])c2)cc1 | - | - | 63 | - | -
O=C(CSc1nc2ccccc2c(=O)n1-c1ccc(SC(F)F)cc1)Nc1ccc(N2CCOCC2)cc1 | 65.7 | - | - | -65.6 | -
SMILES | CF NFkB inh | HIF-2a block | PAX8 reporter | KKLEB tox | EWS-Fli inh
COc1cccc(/C=N/Nc2nc(Nc3ccc([N+](=O)[O-])cc3)nc(N3CCCC3)n2)c1O | 97 | - | 95 | - | -
O=C(N[C@H]1CC[C@@H](CCn2cc(-c3ccc(F)cc3)nn2)O[C@@H]1CO)c1cnccn1 | . | . | - | . | -
CC1CCCN(C(=O)Cc2cn(Cc3cccc(Cl)c3)c3ccccc23)C1 (stereo unspecified) | - | - | 64 | - | -
COCc1cc(=O)[nH]c(SCCS(=O)(=O)c2ccc(C)cc2)n1 | - | - | - | - | -
COc1ccc2c3c([nH]c2c1)[C@@H](CO)N(C(=O)C1CCCCC1)CC31CN(Cc2nccs2)C1 | . | . | . | . | -
COc1cccc(/C=C2/Sc3ccc(C(=O)NCCN4CCCCCC4)cc3NC2=O)c1 | - | - | 97 | - | .
C#Cc1cccc(Nc2nc(NCCOC)nc3ccsc23)c1 | - | - | - | - | -
CCC(=O)N1CC2(C1)CN(C(=O)Cc1ccccc1)[C@@H](CO)c1c2c2ccc(OC)cc2n1C | . | . | . | . | -
O=C(NNC(=O)c1cccc2ccccc12)c1cccc(F)c1 | - | - | 87.2 | - | -
CCOC(=O)/C(=C\c1ccc(OC(F)F)cc1)C1=Nn2c(nnc2-c2ccc(Cl)cc2)SC1 | 88.0 | 96.7 | . | -89.6 | .
COc1ccc([Si](C)(C)[C@@H]2[C@@H](CCO)O[C@]3(C(=O)N(Cc4ccccc4)c4ccc(N5CCOC5=O)cc43)[C@H]2C)cc1 | . | . | - | . | -
COc1cc(/C=N/NC(N)=S)ccc1OC(=O)c1ccc(C)cc1 | - | - | 80.8 | - | .
COc1ccc(-c2nnc3n2N=C(C)CS3)cc1 | - | - | - | - | .
COc1ccc([Si](C)(C)[C@H]2[C@H](CCO)O[C@@]3(C(=O)N(Cc4ccccc4)c4ccc(N5CCCCC5=O)cc43)[C@@H]2C)cc1 | . | . | - | . | -
C[C@H](NC(=O)c1ccco1)C(=O)Nc1nc(-c2ccccn2)cs1 | - | - | - | - | -
CO[C@@H]1CN(C)C(=O)c2cc(NC(=O)CC(F)(F)F)ccc2OC[C@H](C)N(C(C)=O)C[C@@H]1C | . | . | . | . | -
COc1cccc(-c2c(-c3cc(OC)cc(OC)c3)n(C)c3ccc(-c4cnc(N5CCOCC5)nc4)cc23)c1 | - | - | 84.0 | - | -
O=C(Cc1ccc(F)cc1)OCC(=O)N1CCN(S(=O)(=O)c2ccc(Cl)cc2)CC1 | - | - | 101.3 | - | -
COc1ccc(C(=O)CCN2CCN(c3ccccc3F)CC2)cc1 | - | - | 78 | - | -
N#C/C(=N\Nc1cccc([N+](=O)[O-])c1)C(=O)c1ccc(Br)cc1 | 51 | - | 91 | -55 | -
O=[N+]([O-])c1ccccc1S(=O)(=O)Oc1ccccc1/C=N/n1cnnc1 | - | - | 98 | - | -
O=C(Nc1cc(F)ccc1F)N[C@H]1CC[C@@H](CCn2cc(C3CC3)nn2)O[C@H]1CO | . | . | - | . | -
Cc1cc2c(cc1C)C(c1ccccc1OC(C)C)CC(=O)N2 (stereo unspecified) | - | - | - | - | -
